Experimental data published in PubChem BioAssay AID651582 (Sanford-Burnham Center for Chemical Genomics, 2012).
In all, about 230,000 compounds went through this assay and about 1,500 (0.65%) were called active.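 Rule for the calls: active = pattern-corrected inhibition of lipid staining of at least 50% with the nuclear-stain viability signal not falling by more than 50%; inactive = the rest, inconclusive results apart.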 The list comes from a sample in which actives are over-represented; it also holds similar structures and randomly drawn compounds.

Assay: TAG lipid buildup reduction in H9c2 cells – cell-based, uHTS, fluorescence, primary screen (AID 651582);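 for inhibition: 0% = DMSO wells and 100% = triacsin C control wells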
Details: Nile Red lipid (TAG) fluorescence, at 12.5 µM, cells loaded with 200 µM oleic acid; DAPI nuclei signal change (viability), lower = more cytotoxic: measured here: DAPI nuclei count viability; inhibition: stronger effect = higher value

SMILES	DAPI nuclei signal change (viability), lower = more cytotoxic [%]	inhibition
COC(C[C@H](O)CC(=O)[C@@H](C)OCc1ccccc1)OC	5.4	-8.13% (inactive)
CCN(CC)CCC(c1cc(OC)c(OC)c(OC)c1)c1c(OC)cc(OC)c2c(-c3ccccc3)cc(=O)oc12 (stereo unspecified)	-19.6	30.8% (inactive)
CS(=O)(=O)/C(C#N)=C/c1cccn1S(=O)(=O)c1ccc([N+](=O)[O-])cc1	8.58	-3.62% (inactive)
COc1cccc(NC(=O)c2cc(S(=O)(=O)N3CCc4ccccc43)cn2C)c1	-2.57	-1.15% (inactive)
Nc1ccccc1SC(C[N+](=O)[O-])c1ccccc1 (stereo unspecified)	-46.5	63.9% (active)
COc1ccc(OC)c(NC(=O)C2CCCN2S(=O)(=O)c2ccc3c(c2)CC(C)N3C(C)=O)c1 (stereo unspecified)	-10.6	-4.08% (inactive)
CCOC(=O)/C=c1\s/c(=C\c2ccc(C#N)cc2)c(=O)n1CC(=O)Nc1cccc(C)c1C	-32.2	50.4% (active)
O=C(NCCN1CCOCC1)c1ccc2c(c1)ncn2C1CCCC1	1.89	-0.366% (inactive)
Cc1ccc(-c2nc3ccccc3[nH]2)cc1NC(=O)c1sc2ccccc2c1Cl	17.5	58.3% (active)
Cc1cc(N/N=C\c2ccc(Br)cc2)nc(-n2nc(C)cc2C)n1	-21.7	59% (active)
O=C(CCc1ccc(S(=O)(=O)N2CCOCC2)cc1)OCC(=O)c1ccc(Br)cc1	5.4	-35.9% (inactive)
CC(=O)CC(CC(=O)NC1CCCCC1)c1ccccc1 (stereo unspecified)	1.1	2.67% (inactive)
COc1ccc(-c2c(C#N)cnc(C)c2C)c(O)c1OC	-5.41	12.5% (inactive)
O=C(C1Cc2ccccc2CN1C(=O)c1ccco1)N1CCN(c2ccccc2)CC1 (stereo unspecified)	0.303	25.4% (inactive)
CCc1nc2ccc(C(=O)Nc3cccc(OC)c3)cn2c1N(CCC(C)C)CCN(C)C	0.0295	33.9% (inactive)
CN(C)S(=O)(=O)c1cccc(NC(=S)NCc2ccc3c(c2)OCO3)c1	8.91	-12.9% (inactive)
CC(C)CC1C(=O)N(Cc2cn(CC3CCCCC3)nn2)CCS(=O)(=O)N1Cc1ccc(-c2ccc(Cl)cc2)cc1 (stereo unspecified)	-4.47	46.5% (inactive)
CCCOC(=O)c1[nH]c2c(c1C)C(=O)CC(c1cc(OC)c(OC)c(OC)c1)C2 (stereo unspecified)	-10.1	-26.3% (inactive)
CCCC(=O)N1CCC1(C)C(=O)NS(=O)(=O)c1ccc(Cl)cc1 (stereo unspecified)	2.06	6.55% (inactive)
O=C(Nc1ccc(OC(F)(F)F)cc1)c1ccc2c(c1)no[n+]2[O-]	-44.5	57.3% (active)
COc1ccc(CNC(=O)CNC(=O)c2sc3ccccc3c2Cl)cc1OC	-2.17	10.6% (inactive)
Cc1cccc(OCC(=O)OCC(=O)Nc2ccc(Cl)cn2)c1	5.47	-14.4% (inactive)
CCCCN(C=O)c1c(CC)nc2c(OCc3ccccc3C(=O)OC)cccn12	-7.9	4.1% (inactive)
COc1ccc2sc(-c3ccc(N(C)C)cc3)c(-c3ccc4cc[nH]c4c3)c2c1	224	24.3% (inactive)
c1ccc2cc3c(NCCN4CCOCC4)ccnc3cc2c1	65.1	70.1% (active)
CCCCN1C(=O)/C(=C/C=C2/C=Cc3ccccc3N2CC)SC1=S	10.9	87.8% (active)

SMILES	DAPI nuclei signal change (viability), lower = more cytotoxic [%]	inhibition
CCOC(=O)C1(C)CCCN(C(=O)c2ccc(N(C)C)cc2)C1 (stereo unspecified)	5.71	-6.89% (inactive)
COc1ccc(OCCNC(=O)c2cc(C3CC3)nc3c2cnn3C(C)C)cc1	-4.88	-39.8% (inactive)
COC(=O)c1ccc(CN2CCCC(C(=O)Nc3cccc(-n4cnnn4)c3)C2)cc1 (stereo unspecified)	3.39	-0.9% (inactive)
COc1ccc(-c2ccc3c(c2)C2CC3CCN2CCC#N)cc1 (stereo unspecified)	3.73	-6.07% (inactive)
O=C(O)c1ccc(NN=CC2=C(N3CCOCC3)/C(=C/c3ccccc3)CC2)cc1	1.8	2.29% (inactive)
CCCC(=O)Nc1nc2ccc(NC(=O)c3c(F)c(F)c(OC)c(F)c3F)cc2s1	-22.6	70% (active)
COc1ccc(/C=C2\CCc3ccccc3C2=O)c(OC)c1OC	-2.46	-5.18% (inactive)
COC(C[C@H](O)CC(=O)COCc1ccccc1)OC	-39.1	53.8% (active)
COc1ccc(CC(=O)Nc2ccc(-c3nnc(-c4ccc(C)cc4)o3)cc2)cc1	2.81	59.2% (active)
COc1ccc(-c2sc3ccc(OC)cc3c2C#Cc2ccccn2)cc1	5.72	13.1% (inactive)
COc1ccc(-c2cc(NC=O)c3ncc(-c4ccccc4)n3c2)cc1OC	-14.8	19.6% (inactive)
O=C(CN1C(=O)NC2(CCCCCC2)C1=O)NCc1ccc(F)cc1	0.843	-2.12% (inactive)
CCOC(=O)Cc1ncccc1C(=O)Nc1ccc(OC(F)(F)F)cc1	-10.3	-0.736% (inactive)
CN(C(=O)c1cccc(NC(=O)Cc2ccc(NC(=O)C3CCN(C(=O)C4CCCCC4)CC3)cc2)c1)C1CCC1	-0.027	-1.1% (inactive)
CC1(C)CC(=O)C=C(c2ccccc2CO)C1=O	-1.17	-16.1% (inactive)
COc1cc(C#Cc2ccc3cc(CCCO)oc(=O)c3c2)cc(OC)c1	-19.9	46.6% (inactive)
CN1CCN(c2ccc(NC(=O)COc3ccc(Cl)cc3Cl)cc2)CC1	3.32	-1.69% (inactive)
COc1ccc(C(O)c2nc(-c3ccc(OC)nc3)cs2)cc1 (stereo unspecified)	4.55	-44.6% (inactive)
Cc1nc2c(OCC(=O)C(C)(C)C)cccn2c1N(C)Cc1cccs1	21.8	-5.32% (inactive)
O=C(Nc1ccc(-c2csc(Nc3cccc(C(F)(F)F)c3)n2)cc1)c1cccc(C(F)(F)F)c1	-19.5	51.9% (active)
CCNC(=O)C1(C)CCCN(C(=O)c2c(C)noc2C)C1 (stereo unspecified)	4.88	-5.1% (inactive)
COc1ccc(-c2ccc(CN3C(CC(C)C)C(=O)N(Cc4cn(CC5CCCCC5)nn4)CCS3(=O)=O)cc2)cn1 (stereo unspecified)	-15.9	31% (inactive)
C=CCC[C@H](Cc1ccc(F)cc1)C(=O)OC[C@@H](Cc1c[nH]c2ccccc12)NC(=O)[C@H](CC=C)CC(=O)N[C@H](CO)Cc1ccccc1	1.3	20.3% (inactive)
COC(=O)c1ccc(SCc2ccccc2)nc1	0.616	-5.84% (inactive)
CCc1ccc(-n2c(=S)sc3c(=O)n(-c4ccccc4OC)c(=S)[nH]c32)cc1	8.9	-2.37% (inactive)
Cn1cncc1C#Cc1c(-c2ccsc2)sc2ccccc12	7.19	-0.161% (inactive)

SMILES	DAPI nuclei signal change (viability), lower = more cytotoxic [%]	inhibition
Cc1cs/c(=N\N=C\c2ccc(O)cc2)n1Cc1ccco1	-3.51	-2.08% (inactive)
COC(=O)c1ccc(C)c(NC(=O)Cn2c(C)csc2=O)c1	5.24	-8.36% (inactive)
OCc1ccc(OCCCOc2cccc3cccnc23)cc1	12.3	-32.6% (inactive)
COc1cc(/C=C2\Oc3ccc(C#Cc4ccc(O)cc4)cc3C2=O)cc(OC)c1	-0.886	120% (active)
COc1ccc(C(=O)N2CCCCC2c2cc(C(=O)Nc3ccc(F)c(Cl)c3)no2)cc1 (stereo unspecified)	-1.17	2.9% (inactive)
COc1ccc(Nc2cc(=O)oc3ccccc23)cc1	-14.8	52.3% (active)
Cc1ccccc1OCC(=O)Nc1ccc2c(c1)ncn2C	5.22	2.71% (inactive)
CN(CCc1ccccc1)C(=O)c1cccc(NC(=O)Cc2ccc([N+](=O)[O-])cc2)c1	-3.23	-35% (inactive)
O=C(OCCN1C(=O)c2ccccc2C1=O)[C@@H]1CC(O)CN1S(=O)(=O)c1ccccc1[N+](=O)[O-] (stereo partly specified)	-0.22	-9.02% (inactive)
CCCNC(=O)c1cc(C2CCCCN2S(=O)(=O)c2cn(C)cn2)on1 (stereo unspecified)	4.91	3.78% (inactive)
O=[N+]([O-])c1ccc(C=NN=Cc2ccc([N+](=O)[O-])cc2)cc1	-4.6	6.59% (inactive)
COc1ccc(C(=O)NCc2ccccc2C)cc1S(=O)(=O)NC1CCCC1	1.26	-5.94% (inactive)
Cc1nn(C)cc1/C=N/NC(=O)c1sc2ccccc2c1Cl	6.2	-14.7% (inactive)
O=C1/C(=C/c2cccs2)CCc2ccccc21	3.51	-10.1% (inactive)
Cc1ccc(Sc2cc(N3CCOCC3)nc(-c3ccccc3)n2)cc1	-0.706	55.1% (active)
COc1ccc2sc(-c3ccc(S(C)(=O)=O)cc3)c(-c3ccc(C(N)=O)cc3)c2c1	-5.68	33.1% (inactive)
c1ccc(Cn2nnc3c(NCC4CC4)ncnc32)cc1	-8.3	23.9% (inactive)
CCN(CC)S(=O)(=O)c1ccc(N2CCOCC2)c(NC(=O)c2ccc(=O)n(C)n2)c1	-1.89	5.11% (inactive)
Cc1nc2ccc(C(=O)O)cc2[nH]1	7.29	-10.7% (inactive)
COc1ccc(OC)c(/C=C/C(=O)c2ccc3c(c2)OCO3)c1	4.46	9.85% (inactive)
Cc1cc(NC(=O)CSc2nc(C(C)C)nc3sc4c(c23)CCC(C)C4)no1 (stereo unspecified)	1.86	65.3% (active)
Cc1ccc(S(=O)(=O)N(Cc2cccc([N+](=O)[O-])c2)C(=O)N2CCN(C)CC2)cc1	-12.6	6.71% (inactive)
CC(=O)Nc1ccc(C(=O)Nc2cc(S(=O)(=O)N3CCOCC3)ccc2N2CCOCC2)cc1	4.58	-8.64% (inactive)
CC(=O)c1cccc(-c2ccc(CN3C(CC(C)C)C(=O)N(Cc4cn(CC5CCCCC5)nn4)CCS3(=O)=O)cc2)c1 (stereo unspecified)	-20.7	52.2% (active)
CC1=C(C(=O)N(C)C)CC(CC(=O)NCCc2ccccn2)C(=O)N1CCC1=CCCCC1 (stereo unspecified)	-8.79	-1.46% (inactive)
CN(C)C(=O)c1cccc(-c2cnc3c(NC=O)cc(-c4ccc(F)cc4)cn23)c1	-3.97	30.4% (inactive)
